# Data published in PubChem BioAssay (Tox21).
# Results filed as inconclusive are left out. Unmarked numbers belong to inactive results. Calls come from the whole dose curve; as a rule, active = well fitted inhibition curve with a large enough effect in the repeat runs; inconclusive = weak or mixed curves, or effect the other way; inactive = no such curve, though single readings can be large or run the other way.
# Biological target: Nuclear receptor subfamily 1 group I member 3 (Homo sapiens) (UniProt Q14994)
# Assay: qHTS assay to identify small molecule antagonists of the constitutive androstane receptor (CAR) signaling pathway (AID 1224838);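 note: HepG2 cells stably expressing hCAR with CYP2B6 luciferase reporter stimulated by CITCO; nearly all actives have a fitted effect of over 40% in size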
# Details: HepG2-CYP2B6-hCAR luciferase, CITCO-stimulated, 24 h; series mostly up to 92.4 µM; activity, negative = inhibition: at the top concentration
# Description: U.S. Tox21 Program National Center for Advancing Translational Sciences [NCATS] NIH Chemical Genomics Center [NCGC] U.S. Environmental Protection Agency [EPA] National Institutes of Environmental Health Sciences [NIEHS] National Toxicology Program [NTP] U.S. Food and Drug Administration [FDA] Tox21 Assay Overview: The constitutive androstane receptor (CAR) is a nuclear receptor which regulates multiple drug metabolizing enzymes (DMEs) and transporters. Activating CAR will generally increase the transcription and subsequent translation of CYP2B6 and CYP3A4. These two DMEs represent about 50% of the drug metabolizing potential in the body. When CAR is deactivated, the metabolizing potential in the body will decrease, subsequently increasing the toxicity in the body or lowering the therapeutic potential of a pro-drug. Recently, there have also been studies performed indicating CARs role in energy metabolism and cancer therapy. Therefore, inhibiting CARs activity could have a potential effect on diabetes and cancer. Identifying environmental toxins and compounds which modulate CAR, through the use of the Tox21 10K compound collection, will be an important step in determining the toxicity and potential therapeutic effects these factors will have on the human body.
# Tox21 Assay Protocol Summary: A double-stable (hCAR and CYP2B6-2.2kb) transfected cell line, derived from human hepatoma (HepG2) cells, was utilized for the duration of the quantitative high-throughput screens. The HepG2-CYP2B6-hCAR cells suspended in DMEM culture medium supplemented with 10% FBS, 5 ug/mL blasticidin, 0.5 mg/mL geneticin, 100 U/mL penicillin and 100 ug/mL streptomycin were dispensed at 2500 cells/4 uL/well in 1536-well white solid bottom plates using a Multidrop Combi. After the assay plates were incubated at 37 C/5% CO2 for 4 hrs, 23 nL of compounds at 15 concentrations (from 5-48 columns) or positive control (from 1 to 4 columns) were transferred to the assay plates using a Pintool station. One uL of CITCO, was added using a Flying Reagent Dispenser to generate a final concentration of 50 nM CITCO inside each well. After a 24 hr incubation period at 37 C/5% CO2, four uL of ONE-Glo reagent was added into the assay plates using a Flying Reagent Dispenser. After a 30 min incubation period at room temperature, the luminescence intensity in the assay plates was measured using a ViewLux plate reader.
# % is set by controls: 0 for no effect and ±100 for the full control effect.
# Chain of Nuclear receptor subfamily 1 group I member 3 (Homo sapiens) (Q14994 whole entry, looked up): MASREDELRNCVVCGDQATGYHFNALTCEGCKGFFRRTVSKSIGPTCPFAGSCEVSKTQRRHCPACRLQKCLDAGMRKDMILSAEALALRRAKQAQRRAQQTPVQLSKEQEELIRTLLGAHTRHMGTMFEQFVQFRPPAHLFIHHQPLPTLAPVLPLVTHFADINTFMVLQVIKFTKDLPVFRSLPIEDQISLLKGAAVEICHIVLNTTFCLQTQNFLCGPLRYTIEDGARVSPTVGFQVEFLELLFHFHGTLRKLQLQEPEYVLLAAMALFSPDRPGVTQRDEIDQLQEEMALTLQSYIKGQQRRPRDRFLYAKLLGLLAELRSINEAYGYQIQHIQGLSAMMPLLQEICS
row,SMILES,"activity, negative = inhibition"
1,O=C(O)c1cc(C(=O)O)c(C(=O)O)cc1C(=O)O,12.6%
2,NC(=O)c1cc[n+](CC2=C(C(=O)[O-])N3C(=O)[C@@H](NC(=O)Cc4cccs4)[C@H]3SC2)cc1,-18.7% [at 42.5 µM]
3,O=C1CCCN1CCO,-18.6%
4,O=C(OCCOCCOCCOC(=O)c1ccccc1)c1ccccc1,20.2%
5,CC(CN=Cc1ccccc1O)N=Cc1ccccc1O (stereo not given),70.1%
6,COc1ccc(C(=O)c2ccc(C)cc2)c(O)c1,232%
7,c1ccc(CN(Cc2ccccc2)Cc2ccccc2)cc1,15%
8,FC1(F)C(F)(F)C(F)(F)C2(F)C(F)(C1(F)F)C(F)(F)C(F)(F)C1(F)C(F)(F)C(F)(F)C(F)(F)C(F)(F)C12F (stereo not given),-0.537%
9,CCCC1CCCC(=O)O1 (stereo not given),10.8%
10,CCCCOC(=O)CC#N,-3.08%
11,CCCCCCCCOCCCN,-8.02%
12,C(/C=C/C=C/Nc1ccccc1)=Nc1ccccc1,23.9%
13,CCc1ccc2c(c1)C(=O)c1ccccc1C2=O,354%
14,Cc1ccc(NC(=O)c2ccc(CN3CCN(C)CC3)cc2)cc1Nc1nccc(-c2cccnc2)n1,287% [at 42.5 µM]
15,O=C1c2ccccc2C(=O)C1c1ccc2ccccc2n1,226% [at 42.5 µM]
16,CC(C)(O)C(=O)O,-5.94%
17,CCOc1ccc(NC(C)=O)cc1N,89.6%
18,O=C(O)c1ccccc1-n1cc(C(=O)O)c(=O)c2cc(Nc3c(F)cc(F)cc3Cl)c(Cl)cc21,-9.24%
19,CC1=C(C)C(=O)C(CCCCC#CCCCC#CCO)=C(C)C1=O,98.2% [at 42.5 µM]
20,CC(C)(C)N,-3.13%

row,SMILES,"activity, negative = inhibition"
1,CCC(=O)O[C@@H]1C[C@H]2CC[C@]1(C)C2(C)C,-10.8%
2,CCCCOc1ccc(N)cc1,114%
3,O=C(Cl)c1cc(Cl)cc(Cl)c1,4.19%
4,CC1(C)[C@@H]2CC[C@]3(C2)[C@@H]1C(=O)CCC3(C)C,-7.92%
5,CC(C)CC(C)(C)C,165%
6,CCOc1ccc2c(c1)C(C)CC(C)(C)N2 (stereo not given),110%
7,COc1ccc(/C=C/c2cc(OC)cc(=O)o2)cc1,59.2% [at 42.5 µM]
8,Cc1ccc2ccccc2c1[N+](=O)[O-],8.86%
9,SCCOCCOCCS,30.9%
10,O=c1c2ccccc2oc2ccccc12,106%
11,COc1cc(CNC(=O)CCCC/C=C/C(C)C)ccc1O,41.8%
12,[O-][n+]1ccc(Cl)cc1,20.5%
13,Cc1nc(C)c(C)nc1C,0.389%
14,CC1(C)C(=O)NC(=O)N1CO,-7.52%
15,O=[N+]([O-])c1cccc(I)c1,4.41%
16,O=C(OCCN1CCOCC1)c1cccnc1Nc1cccc(C(F)(F)F)c1,22.5% [at 42.5 µM]
17,CC(CCl)OC(C)CCl (stereo not given),8.7%
18,Nc1ccccc1Nc1ccccc1,-20.1%
19,C1CCN(CN2CCCCC2)CC1,-3.31%
20,COc1cc(C)c(Cc2cnc(N)nc2N)cc1OC,13.8% [at 42.5 µM]
